From PubChem
An excerpt weighted towards active compounds, which were near 6% of everything screened.
FLuc inh – firefly luciferase inhibition; P08659; purified firefly luciferase, luminescence, 8 min; Potency, µM (top dose mostly 57.1 µM), most hits filed as inhibitors; hit rate 2.2% among 72,000; further: nearly all actives have a fitted effect of over 40% in size
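Substrate buffer containing 10 uM ATP (pH 7.2 imidazole, Mg2+, KCl, detergent, BSA) is dispensed, compound pinned in, then luciferase/luciferin detector mix added. After 8 min at ambient temperature, light output is measured.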
ERK AVP block – blocks ERK signaling stimulated by vasopressin; HEK293-V1b, vasopressin-stimulated pERK AlphaScreen; Potency, µM (highest dose often 57.5 µM), most hits filed as inhibitors; hit rate 0.99% among 72,000; AID 995; further: nearly all actives have a fitted effect of over 55% in size
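Phosphorylated ERK1/2 detected via AlphaScreen bead proximity in lysates of V1b-expressing HEK293 cells given 25 nM vasopressin for 5 min after 30 min compound exposure (37 °C). AC50 from Hill equation; basal DMSO 0%, vasopressin 100%.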
Tau filament bind – tau filament binding; P10636; recombinant tau filaments, thioflavin S fluorescence, 15 h; filaments grown with octadecylsulfate alongside compound; Potency, µM (top dose mostly 57.1 µM); hit rate 2% among 71,000;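 further: actives lower thioflavin S fluorescence by blocking filaments or displacing dye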
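His-tagged recombinant human tau (exons 2, 3 and 10 included), 1 uM, was induced to fibrillize by 30 uM sodium octadecylsulfate with compound present. After 15 h at 37 C, thioflavine S fluorescence (ex 450, em 510 nm) was read.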
15-hLO inh – blocks human 15-lipoxygenase activity; P16050; purified 15hLO-1, xylenol orange hydroperoxide absorbance; Potency, µM (titrated, usually from 57.1 µM), usual class: inhibitors; hit rate 1.4% among 74,000; AID 887; further: nearly all actives have a fitted effect of over 55% in size
Target sequence (P16050 whole entry, looked up): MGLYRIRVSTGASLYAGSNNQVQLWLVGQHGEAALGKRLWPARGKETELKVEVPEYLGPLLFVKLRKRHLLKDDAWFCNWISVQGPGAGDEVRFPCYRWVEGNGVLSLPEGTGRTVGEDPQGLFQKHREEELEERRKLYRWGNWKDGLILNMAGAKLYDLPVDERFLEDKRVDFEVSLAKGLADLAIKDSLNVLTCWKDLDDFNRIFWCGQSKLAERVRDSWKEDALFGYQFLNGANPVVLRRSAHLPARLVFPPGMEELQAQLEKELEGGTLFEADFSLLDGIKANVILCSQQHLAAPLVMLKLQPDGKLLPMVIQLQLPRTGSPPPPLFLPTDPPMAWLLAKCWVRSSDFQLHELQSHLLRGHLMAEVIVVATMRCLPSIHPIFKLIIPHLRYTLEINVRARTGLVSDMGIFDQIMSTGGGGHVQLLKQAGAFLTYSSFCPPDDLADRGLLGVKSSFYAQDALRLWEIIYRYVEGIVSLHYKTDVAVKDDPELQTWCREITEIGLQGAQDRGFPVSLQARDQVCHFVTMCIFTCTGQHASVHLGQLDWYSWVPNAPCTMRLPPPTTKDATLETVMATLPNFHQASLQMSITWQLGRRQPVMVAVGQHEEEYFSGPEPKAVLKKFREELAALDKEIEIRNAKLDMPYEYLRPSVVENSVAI
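Compounds were preincubated 15 min at room temperature with 40 nM purified human enzyme (25 mM Hepes pH 7.5, 0.01% Triton X-100); 50 uM arachidonic acid reacted 6 min. Fe-xylenol orange detection, 30 min, absorbance ratio 573/405 nm.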
PK Bst – alters activity of Bacillus stearothermophilus pyruvate kinase | Potency, µM | purified pyruvate kinase, luminescence ATP production; ribose 5-phosphate activator present at AC10 | hit rate 1.2% among 51,000; in the data active means potency below about 11 µM; inconclusive means mostly about 12 µM to 25 µM;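 the screen sought inhibitors and activators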
DNA Pol III inh – inhibitors of bacterial DNA polymerase III holoenzyme; reconstituted DNA polymerase III holoenzyme replication, biochemical; Potency, µM (doses to about 57.1 µM); hit rate 0.25% among 71,000
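Reconstituted *E. coli* holoenzyme (0.35 nM Pol III, 1 nM beta, 154 nM SSB, 2 nM primase) was preincubated with compound for 15 min at RT. Synthesis on 1.4 nM ssM13Gori ran 35 min, then was stopped with PicoGreen/EDTA and read as dsDNA fluorescence.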
Numbers stand for hits; n = inactive; u = inconclusive; x = no result given; [ ] = dose if it differs, or a comment. Unless noted, the call rests on the fitted dose curve; in most records, active means well fitted curve in the direction sought with a large enough effect; inconclusive means small, poorly fitted or top-dose-only effect, or another doubt; inactive means no such curve, though single readings can be large; an effect the other way counts as inactive or inconclusive.

SMILES	FLuc inh	ERK AVP block	Tau filament bind	15-hLO inh	PK Bst	DNA Pol III inh
CC1(C)OC[C@@H]2O[C@H](n3cnc4c(N)nc(Cl)nc43)[C@@H](OS(C)(=O)=O)[C@@H]2O1	n[11.4 µM]	n[11.5 µM]	n[11.4 µM]	n[11.4 µM]	x	n[11.4 µM]
CC1(C)CC(=O)C2=C(C1)NC(SCC(=O)Nc1ccccc1)=C(C#N)C2c1ccco1 (configuration not stated)	n	n	12.6µM	n	n	n
Cc1cc(NC(=O)c2ccccc2F)n(-c2nc3ccccc3[nH]2)n1	n	n	n	n	n	n
COc1ccccc1CNc1nc(-c2ccccc2OC)nc2ccccc12	n[2.29 µM]	n	4µM	u	x	n
CC(C)c1cccc2c([Si](C)(C)C)c3c(nc12)-c1cccc(=O)n1C3	x	n	n	x	x	n
OC[C@H]1O[C@H](n2cnc3c(NC4CCCC4)nc(Cl)nc32)[C@@H](O)[C@@H]1O	n	u	n	n	x	n
Cc1ccc2c(CC(=O)Nc3ccc(N4CCN(C)CC4)cc3C)coc2c1	6.31µM	u	n	n	n	u
O=C(COc1ccccc1)Nc1ccc(-c2nnc(-c3ccco3)o2)cc1	n	x	x	x	n	x
COc1ccc(OC)c(NC(=O)c2cc(-c3cc(Cl)ccc3O)n[nH]2)c1	n	25µM	n	n	n	n
Cc1nnc(NC(=O)c2sc3ccccc3c2Cl)s1	2µM	n	n	n	2.1	n
COc1ccc(NC2=Nc3ccccc3CC2)cc1	20µM	n	n	n	n	n
COc1ccc(NS(=O)(=O)c2ccc(I)cc2)cc1N1CCN(C)CC1	n	n	39.8µM	u	x	n
CCCCS(=O)(=O)/C=C\C=C/S(=O)(=O)CCCC	n	3.2µM	n	n	n	n
N#CC1=C2SCN(c3ccc(F)cc3)CN2C(=O)CC1c1cccc(F)c1 (configuration not stated)	n	n	n	u	x	n
CN(Cc1ccco1)c1nc(-c2ccccc2Cl)nc2ccccc12	n[2.29 µM]	n	n	n	x	n
C[N+]1([C@H](CO)Cc2c[nH]c3ccccc23)Cc2ccccc2C1	n[11.4 µM]	n[11.5 µM]	n[11.4 µM]	n[11.4 µM]	x	n[11.4 µM]
O=C(COc1ccccc1Cl)Nc1ccc(Cl)cn1	15.8µM	n	n	n	x	n
Cc1ccc2c(CC(=O)Nc3sccc3C(N)=O)coc2c1	n	n	n	n	x	n
C=CCN1C(=NC(=O)CCCC(=O)O)SC2CS(=O)(=O)CC21 (configuration not stated)	n	n	n	n	n	n
Cn1c(=O)c(CCc2ccccc2)nc2cnc(Oc3ccccc3)nc21	n[11.4 µM]	n	n	n	x	n
Cc1cnc(CNc2nc(-c3ccccc3C)nc3ccccc23)cn1	n[2.29 µM]	n	n	n	x	n
Cc1ccc(C(=O)c2cn[nH]c2-c2cc(Cl)ccc2O)cc1	n	n	n	20µM	n	n
Nn1c(Nc2ccccc2)nc2sc3c(c2c1=O)CCC3	20µM	u	n	n	x	n
Cc1cnc(CNc2ncncc2-c2ccc3c(c2)OCO3)cn1	n[2.29 µM]	u	n	n	x	n
COc1ccc(C(=O)N2CCC3(CCN(C)CC3)CC2)cc1	n[11.4 µM]	n	15.8µM	n	x	n
SMILES	FLuc inh	ERK AVP block	Tau filament bind	15-hLO inh	PK Bst	DNA Pol III inh
CO[C@@H]1COC(=O)CC=C[C@@H](C)[C@@H]2C=C[C@@H](O)[C@@H](COC(=O)C/C=C\[C@H]1C)O2	n[11.4 µM]	n[11.5 µM]	x	n[11.4 µM]	x	x
COc1ccc(S(=O)(=O)Nc2ccc3c(c2)OCO3)cc1OC	n	n	25µM	n	n	n
Cc1ccc(NC(=O)C2CCN(S(=O)(=O)c3cccc4nonc34)CC2)nc1	n	u	n	n	n	n
CCSc1nnc(-c2ccc(Cl)cc2Cl)o1	u	n	n[11.4 µM]	3.2µM	x	n[11.4 µM]
CCCC(=O)Nc1nc2ccc(NC(=O)c3ccc(Br)o3)cc2s1	n	20µM	n	u	n	n
CCOC(=O)CCN1C(=O)[C@H]2[C@H]3[C@H](O)[C@H](O)C/C(=N/NC(=O)OCc4ccccc4)[C@@H]3CC[C@@H]2C1=O	n[11.4 µM]	n[11.5 µM]	x	n[11.4 µM]	x	x
Cn1c(=O)c2c(nc(NCc3ccco3)n2C)n(C)c1=O	n	n	n	n	n	n
COc1ccccc1-c1ccc2ncnc(NCc3cnc(C)cn3)c2c1	n[2.29 µM]	20µM	n	n	x	n
O=S(=O)(NC1CC2CCC1C2)c1ccc2c(c1)OCCO2 (configuration not stated)	n	25µM	n	n	n	n
Fc1ccc(-c2nnc(-c3ccc(Cl)cc3Cl)o2)cc1	1.3µM	x	n	n	x	n
c1ccc2c(CC3=NCCN3)cccc2c1	n	n	n	n	n	n
CCOC(=O)c1c(-c2cccs2)csc1NC(=O)c1ccco1	n	n	n	n	n	n
CCCc1ncc(C(=O)c2ccc(OC)cc2)n1C	n	n	n	10µM	x	n
CCN1CCN(c2cc(C)c3cc(NC(=O)c4ccncc4)ccc3n2)CC1	n	n	16µM	n	x	n
COc1ccc(S(=O)(=O)Nc2ccc(C)cc2)cc1OC	n	n	n	n	n	n
Cc1cc(C(=O)Nc2sc3c(c2C#N)CCCC3)no1	12.6µM	n	n	n	u	n
Cc1ccnc(NC(=O)Nc2ccc3c(c2)N(C)C(=O)CS3)c1	n	u	n	n	n	n
O=C(Nc1c(F)cc(F)cc1Br)c1ccco1	n	n	16µM	n	n	n
COc1ccc(NC(=O)/C=C\c2ccc(Cl)cc2)cc1	12.6µM	u	n	n	x	n
CNC1=C(Cl)C(=O)c2ccncc2C1=O	x	n	u	n	x	n
C[C@H](C(=O)c1ccccc1)[C@@H](c1ccccc1)N1CCOCC1	n[11.4 µM]	n[11.5 µM]	n[11.4 µM]	n[11.4 µM]	x	n[11.4 µM]
CC1(C)C(=O)C(c2ccccc2)=C2CN3C(=O)N(CCc4ccccc4)C(=O)C3(Cc3ccc(C(F)(F)F)cc3)C=C21 (configuration not stated)	x	n	n	x	x	n
COc1ccc(/C=C/C(=O)c2ccc(O)cc2O)cc1	x	u	x	20µM	x	x
COc1cccc(-c2nc(NC3CC3)c3ccccc3n2)c1	n[2.29 µM]	13µM	n	25µM	x	n
N=c1c(C(=O)NCc2ccc(F)cc2)cc2c(=O)n3ccccc3nc2n1CCCN1CCOCC1	n	n	0.79µM	n	n	n
SMILES	FLuc inh	ERK AVP block	Tau filament bind	15-hLO inh	PK Bst	DNA Pol III inh
Nc1nnc(-c2ccco2)s1	n	n	n	n	x	n
CCc1ccc(CNc2ccc(N3CCN(C(C)=O)CC3)cc2)cc1	n	u	13µM	16µM	n	n
CC(=O)n1c(COS(C)(=O)=O)nc2ccccc21	n[11.4 µM]	n[11.5 µM]	n[11.4 µM]	n[11.4 µM]	x	n[11.4 µM]
O=C(O)NCc1ccccc1 (tested in a mixture with another compound)	n[11.4 µM]	n[11.5 µM]	n[11.4 µM]	n[11.4 µM]	x	n[11.4 µM]
CC(C)OC(=O)CSc1nnc(-c2ccc(Cl)cc2Cl)o1	n	n	n	n	n	n
COc1cccc(Nc2ncc3nc(C)c(=O)n(C4CC4)c3n2)c1	n[11.4 µM]	n	n	n	x	n
